From PubChem BioAssay (EPA / NIEHS)
Records with an inconclusive call do not appear. Activity calls are given as the source filed them. How the source made its calls: active means hit-call score of the fitted dose curve at least 0.9, where 1 is the maximum; inconclusive means response in the unintended direction; inactive means score below 0.9.

How the values were obtained:
[1] = TOX21_p53_BLA_p2_viability: Viability Assessment in the Tox21 HCT-116 p53 Agonism Beta-lactamase Assay, Phase 2 (AID 2283591);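 further: actives lower the ATP signal meaning cytotoxicity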
Outline: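 HCT-116 p53-bla cells (4000/well) rested 5 h at 37C, then received compounds in DMSO (217-fold dilution) for 16 h at 37C, 5% CO2. After the CCF4 read, CellTiter-Glo was added; ATP luminescence was read after 30 min at room temperature.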

[2] = target: Cellular tumor antigen p53 (Homo sapiens) (UniProt P04637); test: TOX21_p53_BLA_p2_ratio: Tox21 HCT-116 p53 Agonism Beta-lactamase Assay, Ratio, Phase 2 (AID 2283592)
Outline: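 An inducible beta-lactamase reporter in HCT116 cells signals p53 pathway activation. After 16 h chemical exposure at 37C, cells load CCF4-AM substrate for 2 h at room temperature; activity is the cleaved/uncleaved emission ratio relative to DMSO.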

[3] = target: Cellular tumor antigen p53 (Homo sapiens) (UniProt P04637); test: TOX21_p53_BLA_p3_ratio: Tox21 HCT-116 p53 Agonism Beta-lactamase Assay, Ratio, Phase 3 (AID 2283596)
Outline: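 HCT116 p53-bla cells (4000/well) given compound in DMSO (217-fold dilution) after 5 h, incubated 16 h at 37C. CCF4-AM substrate 2 h at room temperature; 460/530 nm emission ratio, gain fitted against DMSO.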

[4] = TOX21_p53_BLA_p4_viability: Viability Assessment in the Tox21 HCT-116 p53 Agonism Beta-lactamase Assay, Phase 4 (AID 2283597);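 further: hits lower the luminescence signal meaning cytotoxicity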
Outline: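 Compound exposure of HCT116 cells lasts 16 h at 37C, 5% CO2, with DMSO stocks diluted 217-fold. Cellular ATP is then quantified by CellTiter-Glo luminescence after 30 min at room temperature.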

[5] = target: Cellular tumor antigen p53 (Homo sapiens) (UniProt P04637); test: TOX21_p53_BLA_p5_ratio: Tox21 HCT-116 p53 Agonism Beta-lactamase Assay, Ratio, Phase 5 (AID 2283599)
Outline: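 HCT-116 cells carrying a p53-inducible beta-lactamase reporter were seeded at 4000 cells/well and dosed after 5 h with compound in DMSO (217-fold dilution). After 16 h at 37C, CCF4-AM substrate was added for 2 h, and the 460/530 nm emission ratio was scored as gain-of-signal versus DMSO.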

[6] = TOX21_p53_BLA_p5_viability: Viability Assessment in the Tox21 HCT-116 p53 Agonism Beta-lactamase Assay, Phase 5 (AID 2283600)
Outline: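 Counter-readout for cytotoxicity: ATP-dependent luminescence from CellTiter-Glo, read in the beta-lactamase wells after 30 min at RT, following a 16 h compound exposure at 37C.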

[7] = target: Cellular tumor antigen p53 (Homo sapiens) (UniProt P04637); test: TOX21_p53_BLA_p4_ratio: Tox21 HCT-116 p53 Agonism Beta-lactamase Assay, Ratio, Phase 4 (AID 2283601)
Outline: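 HCT116 cells carrying an inducible beta-lactamase reporter were plated at 4000 cells/well, rested 5 h, then exposed to compounds in DMSO (217-fold dilution) for 16 h at 37C. CCF4-AM substrate was loaded 2 h at room temperature; 460/530 nm emission ratio scored gain-of-signal versus DMSO.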

Measured: AC50

Chain of Cellular tumor antigen p53 (Homo sapiens) (P04637 whole entry, looked up): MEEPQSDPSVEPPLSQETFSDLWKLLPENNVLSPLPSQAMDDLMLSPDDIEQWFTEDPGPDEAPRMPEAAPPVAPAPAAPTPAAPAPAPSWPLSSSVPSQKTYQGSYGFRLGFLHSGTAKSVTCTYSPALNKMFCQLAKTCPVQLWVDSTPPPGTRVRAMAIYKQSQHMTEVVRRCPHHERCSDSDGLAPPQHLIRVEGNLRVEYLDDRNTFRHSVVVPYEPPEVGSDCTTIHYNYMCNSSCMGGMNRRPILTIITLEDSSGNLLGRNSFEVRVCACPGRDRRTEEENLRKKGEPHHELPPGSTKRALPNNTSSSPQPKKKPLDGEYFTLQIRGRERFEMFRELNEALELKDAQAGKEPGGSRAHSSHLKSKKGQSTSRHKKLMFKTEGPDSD

N#CCC(=O)NN
inactive: all assays above

NS(=O)(=O)c1cc2c(cc1C(F)(F)F)NCNS2(=O)=O
not listed: [7]
inactive: all other assays above

CO/N=C(\C(=O)N[C@@H]1C(=O)N2C(C(=O)[O-])=C(C[n+]3ccc(N)n3CCO)CS[C@H]12)c1csc(N)n1
not listed: [7]
inactive: all other assays above

CCC(=O)OC/C=C/c1ccccc1
not listed: [6] | [7]
inactive: all other assays above

CCCOC(=O)C(C)O (stereo not given)
inactive: all assays above

CC(C)Nc1ccccc1
inactive: all assays above

Cc1ccc([N+](=O)[O-])cc1Cl
inactive: all assays above

C=C1C[C@@]23CC[C@H]4[C@@](C)(CCC[C@@]4(C)C(=O)O[C@@H]4O[C@H](CO)[C@@H](O)[C@H](O)[C@H]4O)[C@@H]2CC[C@]1(O[C@@H]1O[C@H](CO)[C@@H](O)[C@H](O[C@@H]2O[C@H](CO)[C@@H](O)[C@H](O)[C@H]2O)[C@H]1O[C@@H]1O[C@H](CO)[C@@H](O)[C@H](O)[C@H]1O)C3
inactive: all assays above

CC(CN(C)C)C(C)(O)Cc1ccc(Cl)cc1 (stereo not given)
inactive: all assays above

CC1=CC(=O)CC(C)(C)C1=O
inactive: all assays above

O=CC(=O)c1ccccc1
inactive: all assays above

CCC(=O)O[C@H]1CC[C@H]2[C@@H]3CCc4cc(O)ccc4[C@H]3CC[C@]12C
active: [4] 37.2 µM
inactive: all other assays above

Cc1cc(NS(=O)(=O)c2ccc(N)cc2)nc(C)n1
inactive: all assays above

O=C(Nc1ccc([N+](=O)[O-])cc1)Nc1ccc([N+](=O)[O-])cc1
inactive: all assays above

O=S(=O)(O)C(F)(F)F
inactive: all assays above

C[C@@H](O)[C@H](N)C(=O)O
inactive: all assays above

CC(C)NCC(O)COc1ccc(COCCOC(C)C)cc1 (stereo not given)
inactive: all assays above

O=[N+]([O-])c1ccc2ncccc2c1
inactive: all assays above

CC(C)NCC(O)c1ccc(NS(C)(=O)=O)cc1 (stereo not given)
inactive: all assays above

CCc1cccc2c3c([nH]c12)C(CC)(CC(=O)O)OCC3 (stereo not given)
inactive: all assays above

Cc1cc(C)cc(N)c1
inactive: all assays above

O=C(O)Cn1c(C(=O)Nc2nc(-c3ccccc3Cl)cs2)cc2ccccc21
active: [4] 38.9 µM | [5] 37.1 µM | [6] 40.7 µM
inactive: all other assays above

CCCCC1C(=O)N(c2ccccc2)N(c2ccc(O)cc2)C1=O (stereo not given)
inactive: [3] | [6] | [7]
active: [1] 19 µM | [2] 15.8 µM | [4] 17 µM | [5] 15.4 µM

O=CC=C(c1ccccc1)c1ccccc1
active: [2] 46.4 µM | [4] 29.8 µM
inactive: all other assays above

O=C(Cn1ccnc1[N+](=O)[O-])NCCO
inactive: all assays above

CC1=Nc2ccccc2C1(C)C
inactive: all assays above

Brc1c2ccccc2cc2ccccc12
inactive: all assays above
